aSyn UTR inh: 5' untranslated region of α-synuclein, MLPCN primary screen; alpha-synuclein 5'UTR reporter, inhibitor activity; inhibition, % (tested at 7.5 µM); 0.82% of 300,000 active; AID 1813; in the data active means inhibition above about 60%;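 further: H4 neuroglioblastoma cells stably carrying SNCA 5'UTR luciferase fusion; 0% = DMSO wells and 100% = positive control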
KLF5 inh: suppresses KLF5 promoter-driven expression | AID 1700 | DLD-1 KLF5 promoter-luciferase reporter, luminescence | inhibition, % at 5 µM | 0.23% of 290,000 active;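 active means inhibition above a per-plate limit of that plate's mean compound inhibition plus 3 SD, cut at about 60% in these data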;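 further: 0% = DMSO wells and 100% = LY294002 at 200 µM; higher means less KLF5 promoter-driven luciferase light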
IEC-6 tox: kills IEC-6 intestinal cells in KLF5 counter-screen; inhibition, % at 5 µM; IEC-6 cytotoxicity, luminescence viability; AID 1825; 0.78% of 290,000 active; in the data active means inhibition above about 22%;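 further: 0% = plate median of test compound wells and 100% = cytotoxic reference compound wells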
BaF3 tox: counter-screen for JAK2V617F inhibitors: parental Ba/F3 viability inhibitors. CellTiter-Glo ATP luminescence. inhibition, % at 5.6 µM. 1.1% of 220,000 active. AID 1486;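 active means inhibition above a per-campaign cutoff, the mean inhibition of all tested compounds plus 3 SD, cut at about 27% in these data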;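 further: 0% = DMSO wells and 100% = JAK Inhibitor I control wells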
Ba/F3 V617F tox: loss of viability in JAK2V617F-driven Ba/F3 cells | Ba/F3 EpoR-JAK2V617F viability, ATP luminescence | inhibition, % at 5.6 µM | 1.1% of 220,000 active | AID 1446;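 active means inhibition above the campaign mean plus 3 SD over all tested compounds, cut at about 24% in these data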;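 further: cytokine-independent growth of Ba/F3 cells driven by EpoR plus mutant JAK2; 0% = DMSO-treated cells and 100% = JAK inhibitor I control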
APP transl inh: APP translation inhibition. 0.82% of 190,000 active. inhibition, % at 2 µM. SH-SY5Y APP 5'UTR-luciferase reporter, luminescence. AID 1285;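 active means inhibition above a set limit, derived from the sample mean plus 3 SD, cut at about 45% in these data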
Numbers without * were called inactive; · = no result given. Only some compounds are listed: those with a hit (about 2.1% of all), similar ones and a draw of the others.

SMILES	aSyn UTR inh	KLF5 inh	IEC-6 tox	BaF3 tox	Ba/F3 V617F tox	APP transl inh
Cn1c(=O)[nH]c(=O)c2c1nc(CN1CCN(c3cccc(Cl)c3)CC1)n2CCCc1ccccc1	25.1	-10.7	-4.0	1.4	-3.6	-16.7
COc1ccc(Nc2oc(COc3cccc(C)c3)nc2C#N)cc1	29.5	-44.5	5.3	5.5	1.4	-4.5
COCCCNc1nc(N)c([N+](=O)[O-])c(NC2CCCCC2)n1	90.1*	-28.4	-2.4	·	·	·
CN(C)c1ccc(/C=N/n2cnn(Cc3ccccc3Cl)c2=S)cc1	-49.3	7.3	2.1	1.5	2.5	-17.7
Fc1ccc(CSc2nnc(-c3ccccn3)o2)cc1	-196.1	-183.8	-6.2	·	·	·
c1ccc2c(NCCCN3CCOCC3)c3ccccc3nc2c1	·	-29.0	5.4	3.3	-5.5	62.9*
COc1ccc(CNC(=O)c2ccc(S(=O)(=O)N3CCCC3)cc2)cc1OC	5.0	-9.6	-7.7	4.9	-0.2	51.9*
Cc1ccc(C(=O)NC(=S)N2CCN(C)CC2)cc1	-21.6	-2.4	5.8	1.6	-2.9	51.6*
Cc1cc(/C=c2/sc3nc4ccccc4n3c2=O)c(C)n1-c1ccccn1	87.9*	27.5	4.8	0.4	-1.1	59.8*
COc1cccc(C2=NCCc3cc4c(cc32)OCO4)c1OC	10.8	8.1	-9.3	1.6	-0.6	-2.5
Fc1cccc(NC(=S)NNc2c3ccccc3nc3ccccc23)c1	-7.5	-20.1	8.4	7.3	-3.0	53.5*
C(=N\Nc1nc(Nc2ccccc2)nc(Nc2ccccc2)n1)/c1cccnc1	-23.3	6.6	28.6*	11.7	-1.4	-5.8
COc1ccc(N/C(N)=N/c2nc(CSc3nnc(C)s3)cc(=O)[nH]2)cc1	3.9	-5.1	5.0	13.2	4.4	15.5
CCOCCCNC(=O)c1cn(CC)c2ccc(S(=O)(=O)N3CCCC3)cc2c1=O	15.7	-30.0	2.7	·	·	·
NC(=O)N/N=C\c1cc(Br)ccc1O	17.5	-2.8	2.3	3.0	-4.2	-2.8
Cc1ccccc1NC(=S)N(CCc1c(C)[nH]c2ccc(F)cc12)Cc1cccnc1	7.6	-17.9	-4.6	8.5	-1.2	10.3
CC(C)(C)NC(=O)CN(C(=O)c1snc(C(=O)NC2CCCCC2)c1N)c1ccccc1F	4.8	16.9	1.7	·	·	·
COC(=O)Cc1n[nH]c(=S)[nH]c1=O	3.3	-10.5	-5.9	4.4	-1.7	49.6*
C#CC[N+]1(CC#Cc2cccc(C)c2)CCCCC1	-21.3	13.4	1.4	67.3*	76.2*	7.2
Cn1c(-c2cccc([N+](=O)[O-])c2)[n+](C)c2ccccc21	19.5	0.6	3.2	70.5*	58.0*	-0.9
CCC(CC)NC(=O)c1cc2c(C)nn(Cc3ccccc3Cl)c2s1	70.5*	-16.4	-2.3	1.5	-3.7	1.9
CCc1sc(NS(C)(=O)=O)nc1-c1ccccc1	-7.7	-24.7	0.1	1.5	-4.2	49.8*
COc1ccc(NC(=O)CN(C)C(=O)Cn2c(=O)oc3ccccc32)cc1	-13.2	·	·	·	·	·
Cc1ccc(CNS(=O)(=O)c2ccc(C(F)(F)F)cc2)n1C	-13.5	-10.3	-9.7	-5.2	-5.9	·
CC(C)c1ccc2[nH]c(O)c(N=NC(=O)c3cccc(S(=O)(=O)Nc4ccc(Cl)cc4)c3)c2c1	79.4*	-20.9	0.7	5.0	3.5	6.1
SMILES	aSyn UTR inh	KLF5 inh	IEC-6 tox	BaF3 tox	Ba/F3 V617F tox	APP transl inh
Cn1c(CCN2CCCCC2)nc2cc(NC(=O)COc3ccc(Cl)cc3)ccc21	0.2	-2.5	-0.2	·	·	·
CN(CCOc1ccccc1)C(=O)c1cc([N+](=O)[O-])cc([N+](=O)[O-])c1	9.2	-20.5	1.4	0.0	-5.7	-22.3
FC(F)Oc1ccc(-n2cc(-c3ccc(Cl)cc3)[n+]3c2CCCCC3)cc1	-10.5	16.4	2.3	62.3*	53.7*	·
CCOc1ccc(-c2cnc3ccccc3n2)cc1	92.2*	26.7	3.0	-0.6	-3.3	·
CN1CCN(CCCN(Cc2ccco2)C(=S)Nc2ccc(Cl)cc2)CC1	12.3	-6.6	2.2	29.0*	40.4*	-14.9
CSCCC(NS(=O)(=O)c1cccc(C(F)(F)F)c1)C(=O)Nc1ccccc1N1CCCC1 (centres undefined)	5.8	·	·	·	·	·
Cc1ccc(-c2nc(NC(=O)c3nn(C)cc3[N+](=O)[O-])sc2C)cc1C	17.9	37.5	15.3	85.2*	91.9*	95.8*
CCC(C)NC(=S)Nc1ccc(C(=O)OC)cc1 (centres undefined)	-31.8	-22.2	9.5	49.6*	6.6	-25.7
CC1CCCC(NCC(O)COC(c2ccc(F)cc2)c2ccc(F)cc2)C1C (centres undefined)	32.8	-14.3	4.7	47.4*	12.6	-16.9
CCC(C)NS(=O)(=O)c1ccc(NC(C)=O)cc1 (centres undefined)	1.2	-4.0	4.8	2.4	0.1	-26.6
Cc1ncoc1C(=O)N1CCCC(N2CCN(c3ccccc3F)CC2)C1 (centres undefined)	13.1	-14.4	-6.6	·	·	·
COc1ccc(C)cc1NC(=O)Nc1ccncc1	1.4	-25.7	1.0	·	·	·
COc1cccc(C(=O)N/N=C(/c2ccccc2)c2ccccn2)c1	73.0*	20.1	18.9	96.7*	101.0*	14.8
O=C(CCOc1ccc(F)cc1)Nc1nccs1	-12.9	2.1	5.3	3.1	-0.7	·
Nn1c(-c2ccc(F)cc2)nc2ccccc2c1=O	6.2	-13.5	8.2	·	·	·
COc1ccc(C(=O)NCCNC(=O)c2cnccn2)cc1OC	-7.2	-17.6	-0.8	·	·	·
C=CCn1c(O)c(N=NC(=S)Nc2ccccc2F)c2ccccc21	67.4*	-4.3	7.5	6.1	4.2	18.6
CC1=Nc2cc(C(=O)NCCCN3CCOCC3)ccc2Sc2c(C)ccc(C)c21	41.1	-7.5	18.5	·	·	·
Cc1scc(C(=O)N/N=C/c2ccc([N+](=O)[O-])o2)c1C	84.8*	-37.8	0.1	·	·	·
Cc1ccc(CSc2ncnc3ccccc23)cc1	-29.7	-1.7	-1.4	3.3	3.8	-21.1
COc1cccc2sc(N(CCCN(C)C)C(=O)c3ccc(S(=O)(=O)N4CCc5ccccc5C4)cc3)nc12	94.2*	-21.9	-4.8	·	·	·
Cn1cc(CN2C[C@H]3CC[C@H]2C3)c(-c2ccccc2F)n1	19.0	-1.5	10.5	31.4*	55.0*	9.2
Cc1ccc(CSc2nnc(SCC(=O)N/N=C/c3ccccc3OCC(=O)O)s2)cc1	61.7*	-9.1	-5.6	2.5	-2.8	·
O=C(Oc1ccccc1)c1cccc2cccc(C(=O)Oc3ccccc3)c12	14.6	-4.5	2.3	3.9	-8.4	·
COc1ccc(-c2c[n+]3c(n2-c2c(C)n(C)n(-c4ccccc4)c2=O)CCCCC3)cc1	0.3	-18.2	5.0	3.1	-1.2	17.2
O=C(Oc1ccc(Cl)c2cccnc12)N1CCOCC1	-5.6	15.3	-3.2	1.5	-2.0	2.7
CNc1ccccc1C(C)(C)c1cc(-c2cccc(Br)c2)no1	27.4	6.7	4.1	76.5*	62.4*	11.2
Cc1ccccc1C(=O)NCCCNC(=O)c1ccco1	-21.3	-10.6	4.5	·	·	·
CC(=O)Nc1ccc(S(=O)(=O)N(Cc2cc3ccc(C)cc3[nH]c2=O)CC2CCCO2)cc1 (centres undefined)	82.4*	-55.9	0.7	·	·	·
